Records with an inconclusive call do not appear. A call without a number means that no potency is given here. A number with no mark means an inactive call. Activity calls are given as the source filed them. Calls follow the shape of the dose curve; as a rule, active = well fitted inhibition curve with a large enough effect; inconclusive = small, poorly fitted or top-dose-only effect; inactive = no such curve, though single readings can be large or run the other way. Where a SMILES comes first, the peptide text is derived from it. Bridges are numbered along the chain shown (N, C = ends). [ ]: non-standard residue; d: D form. The star is where a group is joined. X1 = CCC(C)C(N)C1=NC(C(=O)*)CS1; dOrn = NCCC[C@@H](N)C(=O)O
Columns and labels:
[1] = system: Zika virus NS2B-NS3 protease (unlinked complex); assay: Primary screen GU Rhodamine qHTS for Zika virus inhibitors: Unlinked NS2B-NS3 protease assay (AID 1347159); also: nearly all actives have a fitted effect of over 60% in size
Method in brief: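 Compounds, tested up to 114 microM, were incubated for 15 minutes with 25 nM unlinked NS2B-NS3 protease at pH 8.0. Cleavage of 1.5 microM Rhodamine110 substrate was then followed by fluorescence for 15 minutes.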

[2] = system: Zika virus NS2B-NS3 protease (linked construct); assay: Primary screen NINDS Rhodamine qHTS for Zika virus inhibitors (AID 1347160); also: nearly all actives have a fitted effect of over 55% in size
Method in brief: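 Percent inhibition, normalized to uninhibited and enzyme-free controls, is fitted to a 4-parameter Hill equation. Fluorescence change comes from a 15-min cleavage of 1.5 microM bis-peptide Rhodamine110 substrate by 25 nM linked NS2B-NS3 at room temperature.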
Potency is read from the fitted curve at half-maximal effect.

Structure (SMILES)	Potency [1]	Potency [2]	activity change, negative = inhibition [1]	activity change, negative = inhibition [2]
Cc1cn2c(N)c(Cl)cc(C(=O)NCC3CCN(CC(C)C)CC3)c2n1	inactive	inactive		
CCCCCCc1cccc(NC(=O)[C@H](N)CCP(=O)(O)O)c1	inactive	inactive		
C/C=C(\C)C(=O)OC[C@H]1O[C@H](O[C@H]2O[C@H](CO)[C@@H](OC(=O)/C(C)=C/C)[C@H](O)[C@H]2O[C@@H]2O[C@H](CO)[C@@H](O)[C@H](O)[C@H]2O)[C@H](O[C@@H]2O[C@H](CO)[C@@H](O)[C@H](O)[C@H]2O)[C@@H](O)[C@@H]1O	inactive	inactive		
COC(=O)[C@H](CC1C=NC=N1)NCC12CC3CC(CC(C3)C1)C2 (stereo not given in full)	inactive	inactive		
C=C1C2=CC(O)C(C)C1(C)CC/C(C)=C/CCC1(C)OC1C2=O (stereo not given)	inactive	inactive		
CC(=O)N1c2ccccc2C2(O)CC3C(=O)NC(CC(C)C)C(=O)N3C12 (stereo not given)	inactive	inactive		
Cc1cc(C)c(S(=O)(=O)N(Cc2ccc(-c3cccc(S(C)(=O)=O)c3)cc2)Cc2ccc(C(F)(F)F)o2)c(C)c1	inactive	inactive		
Cc1cccc(-c2[nH]c(CNc3ccccc3F)nc2-c2ccc3ncnn3c2)n1	inactive	inactive		
CO[C@@H]1COCC[C@@H]1N[C@@H]1CC[C@@](C(=O)N2CCc3ncc(C(F)(F)F)cc3C2)(C(C)C)C1	inactive	inactive		
CCC(C)C(N)C1=NC(C(=O)N[C@@H](CC(C)C)C(=O)N[C@H](CCC(=O)O)C(=O)N[C@H](C(=O)N[C@H]2CCCCNC(=O)[C@H](CC(N)=O)NC(=O)[C@@H](CC(=O)O)NC(=O)[C@H](Cc3cnc[nH]3)NC(=O)[C@@H](Cc3ccccc3)NC(=O)[C@H]([C@@H](C)CC)NC(=O)[C@@H](CCCN)NC2=O)[C@@H](C)CC)CS1 (stereo not given in full) (X1-L[dE]IK[dOrn]I[dF]H[dD]N; lactam 4-C)	inactive	inactive		
COCCCNCC1COc2ccccc2O1 (stereo not given)	inactive	inactive		
O=C(NC[C@H](O)CN1CCc2ccccc2C1)c1cc(NC2COC2)ncn1	inactive	inactive		
Nc1nc(CC(=O)Nc2ccc(CCNCC(O)c3ccccc3)cc2)cs1 (stereo not given)	inactive	inactive		
CO/N=C(/C(=O)N[C@@H]1C(=O)N2C(C(=O)O)=C(CSC(=O)c3ccco3)CS[C@H]12)c1csc(N)n1	35.5 µM (active)	25.1 µM (active)		
COc1cc(/C=C/C(=O)O[C@H]2[C@H](OC(=O)/C=C/c3cc(OC)c(O)c(OC)c3)O[C@H](CO[C@@H]3O[C@H](CO)[C@@H](O)[C@H](O)[C@H]3O)[C@@H](O)[C@@H]2O)ccc1O	inactive	inactive		
COC(=O)C[C@@H]1C(C(=O)O)=CO[C@@H](O[C@@H]2O[C@H](CO)[C@@H](O)[C@H](O)[C@H]2O)/C1=C\COC(=O)/C=C\c1ccccc1	inactive	inactive		
COc1c2c(c(C)c3c1C(=O)OC3)OC1(C)CC(O)C3(O)C(C)(C)OC(=O)CCC3(C)C1C2 (stereo not given)	inactive	inactive		
COc1cc(/C=C/C(=O)OC(C)(C)C(OC2OC(CO)C(O)C(O)C2O)C(=O)OCc2ccc(OC3OC(CO)C(O)C(O)C3O)cc2)ccc1O (stereo not given)	inactive	inactive		
O=C1Nc2ccc(O)cc2O[C@H]1O[C@@H]1O[C@H](CO)[C@@H](O)[C@H](O)[C@H]1O	inactive	inactive		
O=C(OCc1cccc(O)c1O[C@@H]1O[C@H](CO)[C@@H](O)[C@H](O)[C@H]1O)C1(O)C(=O)C2C=CC1C1C=CC(=O)C(O)(C(=O)OCc3cccc(O)c3O[C@@H]3O[C@H](CO)[C@@H](O)[C@H](O)[C@H]3O)C21 (stereo not given in full)	inactive	inactive		
Cc1cc(C)cc(NC(=O)Cc2ccc(OC(C)(C)C(=O)O)cc2)c1	inactive	inactive		
Cc1coc2c1CC1OC1(C)CCC1OC1(C)C2 (stereo not given)	inactive	inactive		
CC(=O)OCC(=O)O[C@@H]1[C@H]2[C@@H](OC(=O)c3ccccc3)[C@@H](C)C[C@]2(O)[C@H](OC(C)=O)C2(C)[C@H]3CC(C)(C)C(=O)[C@@H]3CC1(OC(C)=O)[C@@H]2OC(C)=O (stereo not given in full)	inactive	inactive		
Cc1c(CN(C)C(=O)/C=C/c2cnc3c(c2)CCC(=O)N3)oc2ccccc12	inactive	inactive		
C=C1CCC2C(C)(COC3OC(COC(=O)CC(=O)O)C(O)C(O)C3O)CCCC2(C)C1CCC1=CCOC1=O (stereo not given)	inactive	inactive		
CC(=O)N(O)CCCCCN1C(=O)CCC1=O	inactive	inactive		
COC1(CC(C)C)NC(=O)C(O)(Cc2ccccc2)NC1=O (stereo not given)	inactive	inactive		
COc1cc(O[C@@H]2O[C@H](CO)[C@@H](O)[C@H](O)[C@H]2O)c(CCC(=O)OC[C@H]2O[C@@H](Oc3cc(OC)c(C4OC(=O)C(C)(O)C4O)cc3CCC(=O)O)[C@H](O)[C@@H](O)[C@@H]2O)cc1C1OC(=O)C(C)(O)C1O (stereo not given in full)	inactive	inactive		
CC1=CC2(O)/C=C/C(C)(O)CC(O)/C=C/C(=O)OC23C(=O)NC(CC(C)C)C3C1C (stereo not given)	inactive	inactive		
CC(=O)O[C@H]1CC[C@@]2(CI)C(=CC[C@@H]3[C@@H]2CC[C@]2(C)[C@@H]([C@H](C)CCCC(C)C)CC[C@@H]32)C1			13.5% [at 19.1 µM]	7.05% [at 10.7 µM]

— PubChem BioAssay (NCATS)
